Experimental data taken from PubChem BioAssay (NCATS).
Inconclusive results are not listed. Unmarked numbers belong to inactive results. The source made the active and inactive calls. The call rests on the fitted dose curve; in most records, active means well fitted inhibition curve with a large enough effect; inconclusive means small, poorly fitted or top-dose-only effect; inactive means flat fitted curve, though single readings scatter.

Assay: P-glycoprotein substrates identified in KB-8-5-11 adenocarcinoma cell line, qHTS therapeutic library screen (AID 1346987); further: nearly all actives have a fitted effect of over 65% in size
Conditions: KB-8-5-11 (P-gp overexpressing) viability, CellTiter-Glo, 72 h; series mostly up to 44.5 µM; activity change, negative = cytotoxicity: at the top concentration
From the text: The ATP-binding cassette transporters P-glycoprotein (P-gp) is known to limit brain penetration of many chemotherapy drugs. […] As such, we developed a high-throughput screen (HTS) to identify substrates of P-gp from a series of chemical libraries including the National Center for Advancing Translational Sciences Pharmaceutical Collection NPC, 2,816 compounds), testing a total of 10,804 compounds, most of which have known mechanisms of action. We used the CellTiter-Glo viability assay to test library compounds against the parental KB-3-1 human cervical adenocarcinoma cell line and the colchicine-selected sub-line KB-8-5-11 that over-expresses P-gp. KB-8-5-11 cells were also tested in the presence of a P-gp inhibitor (tariquidar) to assess reversability of transporter-mediated resistance. Of the tested compounds, a total of 90 P-gp substrates were identified including 55 newly identified P-gp substrates. Substrates were confirmed using an orthogonal killing assay against HEK-293 cells transfected with P-gp. As exemplars, we confirmed that […] (cyclin-dependent kinase inhibitor); AT9283, (Janus kinase 2/3 inhibitor); ispinesib (kinesin spindle protein inhibitor); gedatolisib (PKI-587, phosphoinositide 3-kinase/mammalian target of rampamycin inhibitor); GSK-690693 (AKT inhibitor); and KW-2478 (heat shock protein 90 inhibitor) were substrates , and direct ATPase stimulation was assessed. ABCG2 was also found to confer high levels of resistance to AT9283, GSK-690693 and gedatolisib, while ispinesib, AT7519 and KW-2478 were weaker substrates.
The HeLa derivative cell line, KB-3-1, and its colchicine-selected, P-gp-overexpressing subline, KB-8-5-11 were maintained in DMEM with 10% FCS and Pen/Strep with glutamine at 37 degree C in 5% CO2. For KB-8-5-11 cells, colchicine was added to the medium at a concentration of 100 ng/mL. HEK-293 cells transfected with empty vector (pcDNA) or vector containing human ABCB1 (MDR-19) or ABCG2 (R-5) have been described previously (Robey, Lin, Qiu, Chan & Bates, 2011) and were maintained in EMEM supplemented with 10% FCS, Pen/Strep and glutamine with 2 mg/ml G418 to select for the expression of the transporter. Cultures were confirmed to be free of mycoplasma infection using the MycoAlert Mycoplasma Detection Kit (Lonza, Walkersville, MD). For the screen, assay medium was identical to culture medium except for KB-8-5-11 where colchicine was excluded from the medium.
All cell lines were plated into 1536-well plates at 500 cells/well in 5 uL media. Compounds were then pinned in dose-response using a 1536-head pin tool (Kalypsis, San Diego, CA) and plates were incubated at 37 degree C in 5% CO2 for an additional 72 h. CellTiter-Glo reagent (Promega) was dispensed into the wells, incubated for 5 min and luminescence was read on a ViewLux instrument (Perkin-Elmer). Cytotoxic compounds were defined as those that yielded a curve class of -1.1, -1.2, -2.1, -2.2, -2.3, or -2.4, a maximum response of >50% and an AC50 of < 10 uM. Cherry-picked hits from screening analysis were tested with both the KB pair of cell lines, and the pcDNA (empty vector control) and MDR-19 (P-gp overexpressing) pair were tested, in the absence and presence of tariquidar.
On the % scale 0 is the no-effect control and ±100 the full control effect; potency means the concentration at half of the fitted maximal effect.

Row | Compound | Potency | activity change, negative = cytotoxicity | outcome
1 | CC1CCCC[C@H]2C(=O)C=C[C@H](O)[C@@H]2CC(=O)O1 (stereo not given in full) | 7.31 µM (active) |  | 
2 | C[C@@H](NC(=O)c1ccc(C#Cc2cccc(F)c2)cn1)C(C)(C)O |  | -12.1% | 
3 | COc1cc(C(=O)NC(=S)Nc2cccc(NC(=O)c3ccccc3)c2)cc(OC)c1OC |  | -3.28% | 
4 | CC(C)(CO)c1cc2cc(NC(=O)C3(c4ccc5c(c4)OC(F)(F)O5)CC3)c(F)cc2n1CC(O)CO (stereo not given) |  | 3.44% | 
5 | COC1CCN(c2cccc(-c3cc(NC(C)=O)nc(-n4nc(C)cc4C)n3)n2)CC1 | 20.6 µM (active) |  | 
6 | C[C@]12CC[C@@H]3c4ccc(O)c(O)c4CC[C@H]3[C@@H]1CCC2=O |  | -16.8% | 
7 | CCN(CC)CCCS(=O)(=O)N[C@H](CCc1ccccc1)c1nc(Cc2ccc(Br)cc2)no1 | 23.1 µM (active) |  | 
8 | C/C1=C/CCC2=CC(OC2=O)C(C)(C)/C=C/C1=O (stereo not given) | 3.26 µM (active) |  | 
9 | Nc1nc(O)c(C2=C3C(=Nc4ccccc43)C(=O)NCC2)[nH]1 |  |  | inactive
10 | COC1CC/C=C(\C)C(=O)Nc2cc(O)cc(c2)CC(C)CC(OC)C(O)C(C)/C=C(\C)C1OC(N)=O (stereo not given) |  |  | inactive [at 17.3 µM]
11 | CN=C(NC)NCc1ccccc1 |  | 13% | 
12 | C=C(C)C(=O)O[C@H]1C[C@@](C)(O)C2(O)CCC(C)(/C=C3/OC(=O)C(COC)=C31)O2 (stereo not given in full) | 6.4 µM (active) |  | 
13 | COc1cc(N2CCC(N)CC2)ccc1Nc1ncc(Cl)c(-c2c[nH]c3ccccc23)n1 | 4.11 µM (active) |  | 
14 | CCNC(=O)N1CCCN(c2ccc(C(=O)NCCc3ccc(Cl)cc3Cl)cc2NC(=O)c2cccc(Cl)c2)CC1 |  | -21.8% | 
15 | C[C@H]1CC[C@@]2(OC1)O[C@H]1CC3[C@@H]4CC[C@@H]5C[C@@H](O[C@@H]6O[C@H](CO)[C@@H](O[C@@H]7O[C@H](CO[C@@H]8OC[C@@H](O)[C@H](O)[C@H]8O)[C@@H](O[C@@H]8O[C@H](CO)[C@H](O)[C@H](O)[C@H]8O)[C@H](O)[C@H]7O)[C@H](O)[C@H]6O)CC[C@]5(C)C4CC[C@]3(C)[C@H]1[C@@H]2C (stereo not given in full) |  | 3.95% [at 9.29 µM] | 
16 | O=c1[nH]cnc2c([C@@H]3N[C@H](CO)[C@@H](O)[C@H]3O)c[nH]c12 |  |  | inactive
17 | O=c1cc(NCCCN[C@@H]2CCOc3c(Br)cc(Br)cc32)[nH]c2ccsc12 |  | -12.4% | 
18 | CC(=O)NCc1cccc(OC[C@@H](O)CNCCc2ccc(NS(=O)(=O)c3ccccc3)cc2)c1 |  |  | inactive
19 | Cn1nc(C(C)(C)C)cc1C(=O)N[C@@H](Cc1cccc(Cl)c1)C(=O)NCC#N |  | -14.7% | 
20 | CCCCCc1ccc(/C=C/C(=O)Nc2cc(Cl)ccc2C(=O)O)cc1 |  | -13.6% | 

Row | Compound | Potency | activity change, negative = cytotoxicity | outcome
21 | O=C(CN1C2=NCCN2c2ccccc21)c1ccc(-c2ccccc2)cc1 | 16.4 µM (active) |  | 
22 | CCCCCCCCCCCCCCCCCC(=O)OCCO |  | -16.9% | 
23 | CNCCCC1(c2ccccc2)OC(C)(C)c2ccccc21 (stereo not given) |  | -11.3% | 
24 | C/C=C/C=C/c1cc2c(C=O)c(O)c(CC=C(C)C)cc2o1 |  | -11.6% | 
25 | CN(C)c1ccnc2sc3c(=O)n(N4CCCCCC4)cnc3c12 |  | -16% | 
26 | Cc1ccc(N2CCN(CCC3NC(=O)c4ccccc43)CC2)cc1C (stereo not given) |  | -19.6% | 
27 | CCCCC(=O)O | inactive |  | 
28 | O=C([C@@H](Cc1cccc(C(F)(F)F)c1)NS(=O)(=O)c1cc(F)c2c(c1)CCNC2)N1CCCC1 |  | -18.2% | 
29 | CC(C)(C)C1CCN(C(=O)n2ncc(C(O)(c3ccccc3)c3ccccc3)n2)CC1 | 20.6 µM (active) |  | 
30 | NCCOc1cc(C(=O)Nc2cc(OCCN)c3ccccc3n2)nc(C(=O)Nc2cc(OCCN)c3ccccc3n2)c1 |  | -0.506% | 
31 | CCCCC1CCC(c2nc(-c3ccncc3)no2)CC1 (stereo not given) |  | -24% | 
32 | C[C@H]1CC[C@@]2(OC1)O[C@H]1CC3C4CC[C@H]5C[C@@H](O)CC[C@]5(C)C4=CC(=O)[C@]3(C)[C@H]1[C@@H]2C (stereo not given in full) |  | -1.11% [at 17.3 µM] | 
33 | COc1ccc(S(=O)(=O)N2CCC[C@H]2C(=O)Nc2cc(C)cc(C)c2)cc1 |  | -4.67% | 
34 | COc1ccc(C2=NC(c3ccc(Cl)cc3)C(c3ccc(Cl)cc3)N2C(=O)N2CCNC(=O)C2)c(OC(C)C)c1 (stereo not given) |  | 5.71% | 
35 | N#CC(CCCN1CCC(O)(c2ccc(Cl)cc2)CC1)(c1ccccc1)c1ccccc1 | 20.6 µM (active) |  | 
36 | O=C(Nc1cc(C(F)(F)F)cc(C(F)(F)F)c1)c1cnc(Cl)nc1C(F)(F)F | 16.4 µM (active) |  | 
37 | COc1ccc(C2(CNC(=O)c3ccc(NC(=O)c4ccco4)cc3)CCOCC2)cc1 |  | -5.93% | 
38 | CC1(S(=O)(=O)O)CC(=O)c2ccccc2C1=O (stereo not given) |  | -14.7% | 
39 | COc1cc2nc(N3CCN(C(=O)c4ccco4)C4CCCCC43)nc(N)c2cc1OC (stereo not given) | 14.6 µM (active) |  | 
40 | CCNc1nc(Nc2cc(F)c(C(=O)N3CCOCC3)cc2OC)ncc1C(F)(F)F | 9.2 µM (active) |  | 
